Progeny production data for 44 compounds are collected here from the supplement of paper PMC10732440.

± gives the standard deviation of the averaged measurements.

The subject of the experiment is Caenorhabditis elegans N2 infected with Nematocida parisii ERTm1. The experiment can be described thus: progeny production relative to DMSO uninfected control; higher = more progeny despite microsporidia infection (inhibition of infection with low host toxicity). The following applies: infection time 6 days. Summed up:
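Compound was pinned to 100 μM or 40 μM in 1% DMSO into 96-well plates containing K-medium, E. coli OP50, 15,000 N. parisii spores/μL and 100 synchronised wild-type C. elegans L1 larvae per well. Following 6 days of shaking at 21°C, worms were Rose Bengal-stained, scanned and counted with WorMachine, in three runs per compound and dose. Progeny production appears as a replicate-averaged percentage of spore-free vehicle wells.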

The compound `CC(=O)N1c2ccccc2NC2=C(C(=O)CC(C)(C)C2)C1c1ccc(OCc2ccccc2)cc1` (configuration not stated) had a progeny production (40 µM) of 4.92 ± 0.34% and a progeny production (100 µM) of 9.82 ± 5.5%.
Taken in the same sequence, the figures for `C/C(=N\NC(=O)C1CC1c1ccccc1)c1ccc(NC(=O)c2ccco2)cc1` (configuration not stated) were 2.3 ± 0.95% and 6.87 ± 1.1%.
Taken in the same sequence, the figures for `CC(C)=CCC/C(C)=C/CNCCNC1C2CC3CC(C2)CC1C3` (configuration not stated) were 6.62 ± 1.2% and 30 ± 23%.
Turning to `Clc1cc(Cl)c2c(c1)CCc1ccccc1C2n1ccnc1` (configuration not stated), the progeny production (40 µM) amounted to 7.16 ± 0.49%.
In turn, `O=C(NCc1ccccc1Cl)c1cnc2ccccc2n1` showed a progeny production (40 µM) of 6.81 ± 1% and a progeny production (100 µM) of 12.1 ± 12%.
Taken in the same sequence, the figures for `Fc1ccc2c(/C=C/c3nnn[nH]3)c[nH]c2c1` were 3.91 ± 4% and 12.2 ± 9.8%.
Taken in the same sequence, the figures for `CC(C)c1cc2c(cc1S(=O)(=O)O)[C@@]1(C)CCC[C@@](C)(C(=O)O)[C@@H]1CC2` were 8.72 ± 4.5% and 4.55 ± 3%.
Take `OCCCCn1cnc2c(O)nc(NCc3ccc(Cl)c(Cl)c3)nc21`: the progeny production was found to be 4.76 ± 1.4% (40 µM) and 10.6 ± 7.9% (100 µM).
For `CCC(C)NCC(O)Cn1c2ccc(Cl)cc2c2cc(Cl)ccc21` (configuration not stated), the progeny production is, setting by setting: (40 µM) 7.33 ± 7%; (100 µM) 6.85 ± 6.4%.
Taken in the same sequence, the figures for `CN(C/C=C/C#CC(C)(C)C)Cc1cccc2ccccc12` were 5.74 ± 2.2% and 17.7 ± 11%.
Taken in the same sequence, the figures for `O=C(Nc1[nH]c(=O)ncc1F)c1ccccc1` were 4.09 ± 0.71% and 23.8 ± 20%.
Taken in the same sequence, the figures for `O=C(O)COc1cccc2c1CC[C@](O)(COC(=O)N(c1ccccc1)c1ccccc1)C2` were 4.24 ± 0.25% and 15.6 ± 8.1%.
As to `COc1ccc(SCC(=O)N2c3ccccc3Sc3ccccc32)cc1`, the progeny production reads like this: (40 µM) 5.84 ± 2.3%; (100 µM) 14.1 ± 5.9%.
Taken in the same sequence, the figures for `CCCC(=O)OCCc1ccccc1` were 5.19 ± 1.8% and 11.9 ± 12%.
Taken in the same sequence, the figures for `O=C1CCC(N2C(=O)c3ccccc3C2=O)C(=O)N1` (configuration not stated) were 9.53 ± 5.1% and 13.3 ± 8.9%.
Taken in the same sequence, the figures for `O=C(/C(=C/c1ccc(Cl)cc1Cl)n1ccnc1)c1ccc(Cl)cc1` were 24.5 ± 2.2% and 89.8 ± 17%.
Consider `Cc1c(N)cccc1Cn1ccc(OCCc2cccs2)cc1=O`, for which the progeny production reads like this: (40 µM) 7.99 ± 2.1%; (100 µM) 15.6 ± 15%.
Taken in the same sequence, the figures for `CCOc1ccc(/C=N/NC(=O)C2CC2c2ccc(C(C)(C)C)cc2)cc1OCC` (configuration not stated) were 5.73 ± 4.8% and 12 ± 7.9%.
`CCC(C)(C)c1ccc(CC(C)CN2C[C@@H](C)O[C@@H](C)C2)cc1` (some centres not stated): the progeny production was 4.64 ± 0.33% (40 µM) and 23 ± 23% (100 µM).
Taken in the same sequence, the figures for `CC1(C)[C@H](C(=O)O)N2C(=O)C[C@H]2S1(=O)=O` were 4.44 ± 0.8% and 10.7 ± 7.8%.
Taken in the same sequence, the figures for `CC[C@H](NC(=O)[C@H](C)NC)C(=O)N1C[C@@H](O)C[C@H]1Cc1c(-c2[nH]c3cc(F)ccc3c2C[C@@H]2C[C@H](O)CN2C(=O)[C@H](CC)NC(=O)[C@H](C)NC)[nH]c2cc(F)ccc12` were 6.99 ± 3.1% and 17.7 ± 7.7%.
Regarding `COc1ccc(C2=CC(c3c(F)cccc3Cl)n3ncnc3N2)cc1` (configuration not stated), the progeny production reads like this: (40 µM) 3.01 ± 1.9%; (100 µM) 8.48 ± 5.9%.
In the case of `O=C(Nc1nnc(-c2ccc(Cl)cc2)o1)c1ccc(F)cc1`, the progeny production (40 µM) was determined as 9.22 ± 7.4% and the progeny production (100 µM) is 12.6 ± 4.1%.
Taken in the same sequence, the figures for `Fc1ccc(-c2nc(-c3c[nH]c4ccc(Br)cc34)[nH]c2-c2ccc(F)cc2)cc1` were 3.87 ± 1.5% and 6.81 ± 2.8%.
Taken in the same sequence, the figures for `CCCC1(C2CC2)c2cc(Cl)ccc2NC(=O)N1C` (configuration not stated) were 2.32 ± 0.043% and 11.3 ± 3.5%.
Taken in the same sequence, the figures for `CC(=O)Nc1cc(NS(=O)(=O)c2ccc(Cl)cc2)cc2c(Cl)[nH]nc12` were 5.97 ± 4.1% and 8.68 ± 4%.
Turning to `Nc1nc(-c2ccccc2)nc2[nH]nc(Nc3ccc(C(F)(F)F)cc3)c12`, the progeny production came out at 7.69 ± 2.2% (40 µM) and 29.5 ± 27% (100 µM).
`CC[C@H]1OC(=O)[C@H](C)[C@@H](O[C@H]2C[C@@](C)(OC)[C@@H](O)[C@H](C)O2)[C@H](C)[C@@H](O[C@@H]2O[C@H](C)C[C@H](N(C)C)[C@H]2O)[C@](C)(O)C[C@@H](C)C(=O)[C@H](C)[C@@H](O)[C@]1(C)O` displayed a progeny production (40 µM) of 3.49 ± 0.53%.
Consider `CC(C)(C)NC(=O)[C@@H]1CN(Cc2cnc3occc3c2)CCN1C[C@@H](O)C[C@@H](Cc1ccccc1)C(=O)N[C@H]1c2ccccc2C[C@H]1O`, for which the progeny production is, setting by setting: (40 µM) 8.87 ± 0.17%; (100 µM) 8.42 ± 0.9%.
For `COc1cc(C)c2c(Oc3cccc(C(F)(F)F)c3)c(OC)cc(NC(C)CCCN)c2n1` (configuration not stated), where the note is “40 µM”, the progeny production came out at 4.23 ± 1%.
Where the note is “40 µM”, `Cc1cc(-c2ccccc2)c(C(=O)C(=O)Nc2ccc(N3CCN(c4ncc(F)cn4)CC3)cc2)n1C` returned a progeny production of 2.94 ± 0.74%.
Consider `C=CCc1cc(Cc2cnc(N)nc2N)cc(OC)c1O`, for which the progeny production by setting is: (40 µM) 3.9 ± 1.6%; (100 µM) 12.4 ± 5.1%.
The compound `Fc1ccc(-n2cc(Cn3c(-c4cccc(F)c4)nc4ccccc43)nn2)cc1` had a progeny production (40 µM) of 3.69 ± 0.39%.
Take `CC(C)(C)OC(=O)NCc1ccc(C(=O)N[C@H]2CCOC2=O)cc1`: the progeny production was found to be 5.57 ± 4.2% (40 µM) and 24.3 ± 18% (100 µM).
Taken in the same sequence, the figures for `COc1cc(Cc2cnc(N)nc2N)cc(OC)c1OC` were 1.91 ± 0.77% and 16.3 ± 11%.
Compound `CC(C)(C)c1ccc(C(=O)NC(=O)N2CCCc3ccccc32)cc1` yielded a progeny production (40 µM) of 4.23 ± 2.6% and a progeny production (100 µM) of 22.1 ± 18%.
In the case of `Cc1cc(NS(=O)(=O)c2ccc(-c3ccc(F)cc3F)cc2)no1`, the progeny production (40 µM) stood at 4.39 ± 1.9%.
As for `O=C(NC(=O)N1CCCc2ccccc21)c1ccc(Cl)cc1Cl`, the progeny production amounted to 3.48 ± 1.1% (40 µM) and 19.2 ± 21% (100 µM).
Taken in the same sequence, the figures for `NCC(=O)Nc1ccc(-n2nc(C(F)(F)F)cc2-c2ccc3c(ccc4ccccc43)c2)cc1` were 4.52 ± 2.6% and 11.9 ± 7%.
Taken in the same sequence, the figures for `Cc1c(OCC(F)(F)F)ccnc1C[S+]([O-])c1nc2ccccc2[nH]1` (configuration not stated) were 6.74 ± 4.3% and 11 ± 6.1%.
Taken in the same sequence, the figures for `CC(=O)Oc1ccccc1C(=O)Nc1ncc([N+](=O)[O-])s1` were 3.11 ± 1.7% and 10.8 ± 5.3%.
Consider `O=C(O)CCNC(=O)c1ccccc1`, for which the progeny production by setting is: (40 µM) 13 ± 12%; (100 µM) 16.4 ± 8.7%.
With `Fc1ccc2c(/C=C/c3cccnc3)c[nH]c2c1`, the progeny production reads like this: (40 µM) 3.47 ± 0.88%; (100 µM) 19.9 ± 9%.
Taken in the same sequence, the figures for `CCC(CC)[C@H](NC(C)=O)[C@@H]1[C@H](O)[C@@H](C(=O)O)C[C@H]1NC(=N)N` were 6.29 ± 2.5% and 7.52 ± 7.1%.
